These results are taken from PubChem BioAssay.

Assay [1] can be described thus: liver-stage malaria parasite load reduction – cell-based, known kinase inhibitor set, luminescence, hepatoma host viability (AID 624392).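 Also: infected cells incubated roughly two days before readout.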 The following applies: Plasmodium liver stage in hepatoma cells, luciferase luminescence, concentration not given here; liver cell % of control: measured here: host liver cell viability; parasite % of control: stronger effect = lower value.

The nature of assay [2]: altered dexamethasone sensitivity, NF-kB reporter, cell-based, luciferase, IL-1B stimulus (AID 624486).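 As to percent of negative control (+Dex): 100% = mean signal of vehicle control wells on the plate.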 The following applies: IL-1B + dexamethasone, luminescence; percent of negative control (+Dex): actives lie on both sides, concentration not given here; z-score: measured here: IL-1B alone, no Dex.
Assay [3] is described as follows: C. elegans survival during P. aeruginosa infection – whole organism (AID 651566).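 Also: tested at 14 µM; sign flipped so higher z means a lower ratio.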 The following applies: C. elegans killed by P. aeruginosa, survival ratio.
Assay [4] is described as follows: pro-inflammatory signaling induction in mouse macrophages – cell-based, murine, luminescence (AID 652131). The following applies: murine macrophage pro-inflammatory reporter, stronger effect = higher value.
In assay [5] the target is Cellular tumor antigen p53 (Homo sapiens) (UniProt P04637). In words: GFP-p53 level modulators in HPV16+ cells – imaging, known kinase inhibitor set, EGFP/DsRed ratio (AID 1053116).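 Also: cells exposed to compounds for 24 h at 37 °C before reading.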 The following applies: GFP-p53 stability, stronger effect = higher value; EGFP object count: measured here: GFP-p53 positive objects count.
The nature of assay [6]: inducers of IRF3 signaling, differentiated THP-1 – cell-based, PMA-stimulated THP-1, luminescence (AID 1053176). Conditions: PMA-differentiated THP-1, IRF3 reporter luminescence; stronger effect = higher value.
Assay [7] is described as follows: MELAS cybrid and Rieske KO viability enhancers – cell-based, MELAS cybrids, Rieske KO mouse fibroblasts, CellTiter-Glo, primary screen (AID 1508586;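 active = mean z-score across replicates of 1.96 or higher in either the MELAS or the Rieske mutant cell line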;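 also: z relative to plate mean and SD of compound and empty wells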). Conditions: low glucose. On the technique in general: Cellular ATP, detected with luciferase, serves as a proxy for viable cell number.
Where [8] appears, read: MELAS cybrid survival, CellTiter-Glo 48 h, stronger effect = higher value.
Where [9] appears, read: Rieske KO mouse fibroblast survival, CellTiter-Glo 72 h.

Molecules are shown by their SMILES. The source made the active and inactive calls. Unless noted, no rule for the calls is given here.

Chain of Cellular tumor antigen p53 (Homo sapiens) (P04637 whole entry, looked up): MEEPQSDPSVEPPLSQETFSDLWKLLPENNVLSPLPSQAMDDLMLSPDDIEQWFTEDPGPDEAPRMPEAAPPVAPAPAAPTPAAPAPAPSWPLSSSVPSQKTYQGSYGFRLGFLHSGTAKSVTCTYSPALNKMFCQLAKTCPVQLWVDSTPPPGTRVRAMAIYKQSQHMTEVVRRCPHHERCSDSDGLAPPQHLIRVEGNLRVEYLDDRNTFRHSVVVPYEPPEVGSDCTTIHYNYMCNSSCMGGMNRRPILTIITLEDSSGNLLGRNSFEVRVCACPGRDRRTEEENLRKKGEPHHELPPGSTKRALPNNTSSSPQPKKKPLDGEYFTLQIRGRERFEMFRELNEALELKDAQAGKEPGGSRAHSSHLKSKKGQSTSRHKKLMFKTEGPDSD

The molecule `O=C(NC1NNC2CC(c3ccccc3)CCC21)C1CC1` (centres undefined) came in with a liver cell % of control in assay [1] of 191%. In addition, in assay [1], the parasite % of control was 74.3% (inactive). The percent of negative control (+Dex) in assay [2] was 104% (inactive). Also, the z-score in assay [2] is 0.375; in assay [3] it was -1.73 (inactive); in assay [4], 0.532 (inactive); in assay [7] (setting [8]) it was -0.677 (inactive); in assay [7] (setting [9]) it was -0.221. Further, in assay [5], the EGFP object count was 2.5. The EGFP/DsRed ratio in assay [5] was 0.139 (inactive). The fraction signal in assay [6] is 0.012 (inactive).
For `FC(F)(F)c1ccc(-c2nn3ncccc3c2-c2ccnc(Nc3ccc4c(c3)OCCO4)n2)cc1`, the liver cell % of control in assay [1] is 105%. Also, in assay [1], the parasite % of control was 77.8% (inactive). Moreover, the percent of negative control (+Dex) in assay [2] was 110% (inactive). The z-score was 0.735 in assay [2]; -0.48 (inactive) in assay [3]; 0.358 (inactive) in assay [4]; 0.512 (inactive) in assay [7] (setting [8]); 0.23 in assay [7] (setting [9]). Further, the EGFP object count in assay [5] was determined as 5. The EGFP/DsRed ratio in assay [5] was 0.479 (inactive). Further, in assay [6], the fraction signal was 0.001 (inactive).
`CCn1c(-c2nonc2N)nc2c(C#CC(C)(C)O)nc(OCCNC)cc21` yielded a liver cell % of control in assay [1] of 78.2%. In addition, in assay [1], the parasite % of control is 239% (inactive). For the same molecule, the percent of negative control (+Dex) in assay [2] is 83.5% (inactive). Further, the z-score in assay [2] is -0.295; in assay [3], 1.3 (inactive); in assay [4], -0.135 (inactive); in assay [7] (setting [8]), -0.95 (inactive); in assay [7] (setting [9]), -0.363. In addition, the EGFP object count in assay [5] worked out at 10.5. For the same molecule, in assay [5], the EGFP/DsRed ratio was 0.224 (inactive). Also, in assay [6], the fraction signal was -0.006 (inactive).
Turning to `COc1cc2ncnc(Nc3ccc4c(cnn4Cc4ccccc4)c3)c2cc1OC`, the liver cell % of control in assay [1] amounted to 114%. Also, in assay [1], the parasite % of control was 129% (inactive). The percent of negative control (+Dex) in assay [2] is 71.5% (inactive). In addition, the z-score in assay [2] is -2.37; in assay [3], -0.95 (inactive); in assay [4], 3.16 (inactive); in assay [7] (setting [8]) it was 0.162 (inactive); in assay [7] (setting [9]), -0.293. Moreover, in assay [5], the EGFP object count was 4. Also, in assay [5], the EGFP/DsRed ratio is 0.17 (inactive). Besides, the fraction signal in assay [6] is 0.032 (inactive).
The molecule `CCn1c(-c2nonc2N)nc2ccccc21` yielded a liver cell % of control in assay [1] of 97.5%. The parasite % of control in assay [1] was 113% (inactive). Moreover, the percent of negative control (+Dex) in assay [2] is 80% (inactive). Besides, the z-score in assay [2] is -0.405; in assay [3], 0.585 (inactive); in assay [4] it was 0.013 (inactive); in assay [7] (setting [8]), -0.294 (inactive); in assay [7] (setting [9]), -0.443. Moreover, the EGFP object count in assay [5] is 3. In addition, the EGFP/DsRed ratio in assay [5] was 0.0652 (inactive). Besides, the fraction signal in assay [6] is -0.0025 (inactive).
`O=C(NCC1CC1)c1ccc(-c2cccc(C(=O)NC3CC3)c2)cc1`: the liver cell % of control in assay [1] turned out to be 164%. Besides, in assay [1], the parasite % of control is 130% (inactive). In assay [2], the percent of negative control (+Dex) is 91.5% (inactive). The z-score in assay [2] is 1.28; in assay [3] it was -0.465 (inactive); in assay [4] it was 1.36 (inactive); in assay [7] (setting [8]) it was -0.117 (inactive); in assay [7] (setting [9]), -0.418. Also, in assay [5], the EGFP object count was 4.5. Besides, the EGFP/DsRed ratio in assay [5] is 0.0862 (inactive). Besides, the fraction signal in assay [6] is 0 (inactive).
With `c1ccc(Nc2ncc(-c3ccccc3)o2)cc1`, in assay [1], the liver cell % of control was 98.7%. Besides, in assay [1], the parasite % of control was 93.5% (inactive). For the same molecule, the percent of negative control (+Dex) in assay [2] was 246% (active). Also, the z-score in assay [2] was 11.2; in assay [3], -1.27 (inactive); in assay [4] it was 0.128 (inactive); in assay [7] (setting [8]) it was 1.22 (inactive); in assay [7] (setting [9]), -0.446. Besides, the EGFP object count in assay [5] was 5. Also, the EGFP/DsRed ratio in assay [5] is 0.0918 (inactive). The fraction signal in assay [6] was -0.011 (inactive).
Consider `CCOc1ccc2c(-c3ccnc(Nc4cc(OC)cc(C(F)(F)F)c4)n3)cnn2n1`, for which the liver cell % of control in assay [1] is 65.9%. Also, in assay [1], the parasite % of control was 254% (inactive). In addition, the percent of negative control (+Dex) in assay [2] is 86.5% (inactive). Also, the z-score is 1.62 in assay [2]; -0.445 (inactive) in assay [3]; 0.258 (inactive) in assay [4]; 0.655 (inactive) in assay [7] (setting [8]); -0.17 in assay [7] (setting [9]). Further, in assay [5], the EGFP object count was 6. In addition, in assay [5], the EGFP/DsRed ratio was 0.102 (inactive). In assay [6], the fraction signal is -0.001 (inactive).
In assay [1], `CCn1c(-c2nonc2N)nc2c(N3CCCC3)nccc21` had a liver cell % of control of 90.8%. The parasite % of control in assay [1] is 137% (inactive). In addition, the percent of negative control (+Dex) in assay [2] was 80.5% (inactive). For the same molecule, the z-score in assay [2] was -0.655; in assay [3], -0.89 (inactive); in assay [4], 1.27 (inactive); in assay [7] (setting [8]), 0.113 (inactive); in assay [7] (setting [9]), -0.0304. In addition, the EGFP object count in assay [5] amounted to 3. In addition, in assay [5], the EGFP/DsRed ratio was 0.0699 (inactive). Besides, in assay [6], the fraction signal was -0.004 (inactive).
In assay [1], `CC(C)COC(=O)c1ccc2[nH]c(O)c(C=Nc3ccc(S(N)(=O)=O)cc3)c2c1` returned a liver cell % of control of 61%. Besides, the parasite % of control in assay [1] was 105% (inactive). The percent of negative control (+Dex) in assay [2] is 108% (inactive). For the same molecule, the z-score in assay [2] is 0.975; in assay [3] it was 0.47 (inactive); in assay [4], -1.9 (inactive); in assay [7] (setting [8]) it was -0.896 (inactive); in assay [7] (setting [9]), 0.112. Further, the EGFP object count in assay [5] was 3.5. Also, the EGFP/DsRed ratio in assay [5] is 0.0968 (inactive). For the same molecule, the fraction signal in assay [6] is -0.013 (inactive).
`CCn1c(-c2nonc2N)nc2cncc(C(=O)NCCNC)c21` yielded a liver cell % of control in assay [1] of 80.5%. Moreover, the parasite % of control in assay [1] was 190% (inactive). Also, the percent of negative control (+Dex) in assay [2] was 89% (inactive). The z-score in assay [2] is -0.865; in assay [3] it was 0.43 (inactive); in assay [4] it was -0.531 (inactive); in assay [7] (setting [8]), 3 (active); in assay [7] (setting [9]), 0.0886. Further, the EGFP object count in assay [5] stood at 7. In assay [5], the EGFP/DsRed ratio was 0.122 (inactive). Also, in assay [6], the fraction signal is -0.011 (inactive).
`CCn1cc(-c2ccnc3[nH]ccc23)c(-c2cccc(NC(=O)Nc3ccc(OCc4ccccc4)cc3)c2)n1` showed a liver cell % of control in assay [1] of 76%. Moreover, the parasite % of control in assay [1] was 95.6% (inactive). Further, the percent of negative control (+Dex) in assay [2] was 93.5% (inactive). Further, the z-score in assay [2] was 0.135; in assay [3], -1.14 (inactive); in assay [4] it was -1.24 (inactive); in assay [7] (setting [8]), 0.828 (inactive); in assay [7] (setting [9]), 0.137. In addition, the EGFP object count in assay [5] is 6.5. The EGFP/DsRed ratio in assay [5] was 0.11 (inactive). In assay [6], the fraction signal is -0.0115 (inactive).
In turn, `CCNC(=O)O[C@H]1CN[C@H](C#Cc2cc3ncnc(Nc4ccc(OCc5cccc(F)c5)c(Cl)c4)c3s2)C1` had a liver cell % of control in assay [1] of 105%. The parasite % of control in assay [1] was 113% (inactive). Further, the percent of negative control (+Dex) in assay [2] is 82.5% (inactive). Further, the z-score in assay [2] was -0.355; in assay [3], 1.02 (inactive); in assay [4] it was -0.875 (inactive); in assay [7] (setting [8]), 0.000408 (inactive); in assay [7] (setting [9]) it was -0.264. Besides, the EGFP object count in assay [5] worked out at 5.5. Besides, the EGFP/DsRed ratio in assay [5] is 0.233 (inactive). Further, in assay [6], the fraction signal was -0.003 (inactive).
In assay [1], `COc1ccc(C2=C(N3CCc4ccccc43)C(=O)NC2=O)cc1` displayed a liver cell % of control of 80.9%. Also, the parasite % of control in assay [1] was 77.5% (inactive). Also, the percent of negative control (+Dex) in assay [2] was 84% (inactive). In addition, the z-score is -0.36 in assay [2]; 0.12 (inactive) in assay [3]; -0.139 (inactive) in assay [4]; -0.15 (inactive) in assay [7] (setting [8]); -0.362 in assay [7] (setting [9]). Also, in assay [5], the EGFP object count was 7.5. Besides, the EGFP/DsRed ratio in assay [5] was 0.229 (inactive). Also, the fraction signal in assay [6] was -0.0035 (inactive).
